Shown are actives, neighbours in structure and some others; about 5.2% of the full set was active somewhere.
Sfp inh – qHTS Assay for Inhibitors of Bacillus subtilis Sfp phosphopantetheinyl transferase (PPTase). hit rate 3.5% among 310,000. 4'-phosphopantetheinyl transferase ffp (Bacillus subtilis), Q9F4F7. AID 1490, 2009. Potency, µM, most hits filed as inhibitors. Biochemical Sfp PPTase activity, qHTS;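 also: the enzyme is Sfp with the accession as filed and its product quenches rhodamine fluorescence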
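Fluorescence-quenching assay: 15 nM Sfp-PPTase preincubated 15 min at room temperature with compound, then 5 uM rhodamine-CoA and 12.5 uM BHQ-2-labelled YbbR peptide added. Fluorescence (ex 525/em 598 nm) read at start and after 30 min; difference gives rate.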
Tau fluor cs – Counterscreen qHTS for Inhibitors of Tau Fibril Formation, Fluorescence Polarization; tau K18 P301L Alexa594 fluorescence, heparin fibrillization; Potency, µM (series often up to 57.7 µM); hit rate 0.93% among 280,000; AID 1463, 2008; also: nearly all actives have a fitted effect of over 55% in size
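Human K18 P301L tau (15 uM unlabeled plus 0.24 uM Alexa 594-labeled, final) in 100 mM sodium acetate pH 7 was mixed with compound and 20 uM heparin and incubated 6 hr at 37 C.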
Tau ThT inhib – qHTS for Inhibitors of Tau Fibril Formation, Thioflavin T Binding; Microtubule-associated protein tau (Homo sapiens), P10636; recombinant tau K18 P301L, heparin-induced fibrillization, ThT fluorescence; Potency, µM (highest dose often 57.4 µM), actives largely listed as inhibitors; hit rate 2.1% among 270,000; AID 1460, 2008; also: nearly all actives have a fitted effect of over 55% in size
Target sequence (P10636 561-689 P618L limits assumed): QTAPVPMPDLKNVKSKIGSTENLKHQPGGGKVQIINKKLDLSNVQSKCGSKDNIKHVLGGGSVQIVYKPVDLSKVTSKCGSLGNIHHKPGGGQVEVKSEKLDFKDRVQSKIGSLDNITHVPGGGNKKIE
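ThT emission at 510 nm, taken 1 hr after adding 30 uM dye, quantifies aggregates formed when 20 uM heparin acts on human tau K18 P301L for 6 hr at 37 C.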
Coupling enz – qHTS Assay for Inhibitors of Fructose-1,6-bisphosphate Aldolase from Giardia Lamblia: Coupling assay counterscreen. coupling enzyme system counterscreen, AmpLite Red fluorescence. AID 2472, 2010. activity change, negative = inhibition, % at 58.2 µM, hits read low. hit rate 0.67% among 290,000; in the data active = activity change below about -30%
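First, compound is pin-transferred into glyceraldehyde-3-phosphate coupling-enzyme reagent at 57.5 uM final and held 10 min at RT. Next, substrate, coupling system and AmpLite Red are added. After 20 min RT, fluorescence (525/598 nm) is read.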
Tau FP inhib – qHTS for Inhibitors of Tau Fibril Formation, Fluorescence Polarization. K18 P301L tau heparin fibrillization, Alexa594 FP, 6 h. Potency, µM (top dose mostly 57.7 µM), hits mostly inhibitors. hit rate 0.39% among 280,000; also: nearly all actives have a fitted effect of over 55% in size
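Quantitative HTS format: compounds meet 15 uM recombinant K18 P301L tau and Alexa 594-tau tracer in 100 mM sodium acetate pH 7; 20 uM heparin triggers fibrillization at 37 C over 6 hr; FP gives the signal.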
Each line names hits and unclear results; the compound was inactive in the other large screens; [ ] = remark or other dose. Unless noted, calls follow the shape of the dose curve; as a rule, active = well fitted curve in the direction sought with a large enough effect; inconclusive = small, poorly fitted or top-dose-only effect, or another doubt; inactive = no such curve, though single readings can be large; an effect the other way counts as inactive or inconclusive.

O=C(CSc1nnc(-c2ccco2)o1)c1ccc(F)c(F)c1	none
Cc1cc(Nc2cccc(Cl)c2)nc2ccc(NC(=O)Cc3ccc(Cl)cc3)cc12	Tau fluor cs 3.5µM[quencher], Tau ThT inhib inconclusive, Tau FP inhib inconclusive (no result: Sfp inh, Coupling enz)
CC(C)(C)c1nnc(N/N=C/c2ccccc2)n(N)c1=O	Sfp inh 79µM
COc1ccc(OC)c(CNC(=O)c2ccc(Sc3ccc(C)cc3)c(N)c2)c1	Tau fluor cs inconclusive (no result: Sfp inh, Coupling enz)
c1ccc(-c2nc(-n3ccnc3)nc(-n3ccnc3)n2)cc1	Sfp inh inconclusive, Coupling enz -50.9
O=C(O)CCC(=O)c1ccc2c(c1)OCCO2	none
Cc1ccc(C2CC(=O)N(Cc3ccccc3F)c3c2c(C)nn3-c2nc(C)cc(C)n2)cc1 (stereo unspecified)	none (no result: Sfp inh, Coupling enz)
O=C(NCCN1CCN(Cc2ccccc2)CC1)C1c2ccccc2C(=O)N2CCc3ccccc3C12 (stereo unspecified)	none
C=CCN1C(=O)C2(NC(=O)c3ccccc3N2)c2ccccc21 (stereo unspecified)	none
O=C(CSc1ccc(-c2ccco2)nn1)NCc1ccccc1	Sfp inh 22µM, Tau ThT inhib inconclusive
Cc1cccc2cc(CNCC3CCCO3)c(Cl)nc12 (stereo unspecified)	none
COc1ccc2ccccc2c1C1CC(=O)N2CN(Cc3ccco3)CSC2=C1C#N (stereo unspecified)	Sfp inh 5.62µM, Tau ThT inhib inconclusive, Tau FP inhib inconclusive
Cc1ccccc1NC(=O)CN(C)S(=O)(=O)c1cccc2nsnc12	none (no result: Sfp inh, Coupling enz)
c1ccc(-c2nn3c(C4CCCCC4)nnc3s2)nc1	none
C=CCSc1nc2sc3c(c2c(=O)n1CC=C)CCc1ccccc1-3	Sfp inh 45µM
Cc1ccccc1N=C1NN=C(c2ccccc2F)CS1	Tau ThT inhib 28.2µM, Tau FP inhib inconclusive
O=C(NNc1nc2cc3c(cc2s1)OCO3)c1ccc(F)cc1	Sfp inh 28µM
COc1ccc(-c2ccc(SCC(=O)NCc3ccco3)nn2)cc1OC	Sfp inh 50µM, Tau ThT inhib inconclusive, Tau FP inhib inconclusive
C[C@H]1CC2[C@@H]3CCC4=CC(=O)C=C[C@]4(C)[C@@]3(F)[C@@H](O)C[C@]2(C)[C@@]1(O)C(=O)CO (stereo partly specified)	none (no result: Sfp inh, Coupling enz)
Cc1ccc(C)c(C2NC(=O)c3ccccc3N2)c1 (stereo unspecified)	none
COc1ccc(OC)c(-c2nnc3n2N=C(c2c(OC)cccc2OC)CS3)c1	none (no result: Tau fluor cs, Tau ThT inhib, Tau FP inhib)
O=C(CN1C(=O)COc2ccc(S(=O)(=O)N3CCCCCC3)cc21)N1CCN(c2ccc(Cl)cc2)CC1	none (no result: Sfp inh, Coupling enz)
CC(=O)c1cc(-c2ccccc2)n(CCC(=O)Nc2ccc(C(C)C)cc2)c1C	none (no result: Sfp inh, Coupling enz)
CC(C)c1ccc(S(=O)(=O)/N=C2\C=C(NS(=O)(=O)c3ccccc3)C(=O)c3ccccc32)cc1	Coupling enz -32 (no result: Tau fluor cs, Tau ThT inhib, Tau FP inhib)
Cc1snc(SCC(=O)c2ccc(Cl)cc2)c1C#N	Sfp inh 28µM, Tau fluor cs inconclusive, Tau ThT inhib inconclusive, Tau FP inhib inconclusive
O=[N+]([O-])c1ccc(C2NS(=O)(=O)N=C3CCCCCN32)cc1 (stereo unspecified)	Sfp inh 50.1µM

Bioassay records from PubChem.
